According to PubChem BioAssay AID1792 (The Scripps Research Institute Molecular Screening Center, 2009):
In all, about 16,000 compounds went through this assay and about 130 (0.81%) were called active. What follows is part of a selection rich in actives, with near analogues and random picks from the rest. A number with no mark means an inactive call. No stated cut-off is given here; in the data, active means inhibition above about 75%; inactive means the rest.

These molecules were tested against NADPH oxidase 1 (Homo sapiens) (UniProt Q9Y5S8) (assay: blocks human NADPH oxidase 1 activity (AID 1792)). Details: HT29 cells, luminol chemiluminescence ROS; at 6.7 µM; stronger effect = higher value.
Chain of NADPH oxidase 1 (Homo sapiens) (Q9Y5S8 whole entry, looked up): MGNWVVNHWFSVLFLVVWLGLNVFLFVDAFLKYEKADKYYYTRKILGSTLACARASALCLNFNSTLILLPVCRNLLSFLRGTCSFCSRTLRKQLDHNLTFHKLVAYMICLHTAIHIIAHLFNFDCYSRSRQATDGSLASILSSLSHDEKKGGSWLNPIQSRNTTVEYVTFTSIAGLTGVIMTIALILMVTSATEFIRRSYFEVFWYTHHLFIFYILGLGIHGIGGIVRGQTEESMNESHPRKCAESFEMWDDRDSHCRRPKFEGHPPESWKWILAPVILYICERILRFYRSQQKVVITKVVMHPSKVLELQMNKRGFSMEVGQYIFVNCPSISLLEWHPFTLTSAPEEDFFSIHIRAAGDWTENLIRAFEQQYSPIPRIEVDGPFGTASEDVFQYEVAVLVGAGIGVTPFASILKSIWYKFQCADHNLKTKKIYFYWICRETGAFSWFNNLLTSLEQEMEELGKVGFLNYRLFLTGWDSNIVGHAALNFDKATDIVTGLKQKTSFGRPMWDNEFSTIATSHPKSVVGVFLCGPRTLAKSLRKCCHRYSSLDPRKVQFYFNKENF

Row | Structure (SMILES) | inhibition
1 | COc1ccc(-c2nnc(SCC(O)C(F)(F)F)n2-c2cccc(OC)c2)cc1 (configuration not stated) | -65.7%
2 | C#CC(C)(CC)OCC(O)CS(=O)(=O)O (configuration not stated) | -13.2%
3 | CCCN(CCC)S(=O)(=O)c1ccc(C(=O)N2CC3CCC(CC3)C2)cc1 | -49.5%
4 | CC(C)(C)c1cc(NC(=O)/C(C#N)=C/c2cccc(Cl)c2Cl)c(C(N)=O)s1 | -9.18%
5 | CN(C)CCC(O)c1ccc2c(c1)OCCCCO2 (configuration not stated) | -25.5%
6 | O=S(=O)(c1ccc2c(c1)OCCO2)N1CCN(c2ccc(C(F)(F)F)cn2)CC1 | -13.2%
7 | Cc1ccc(CSC(=N)N)cc1 | -35.4%
8 | CSc1ccc(Br)cc1 | -59.5%
9 | NS(=O)(=O)c1cc(C(F)(F)F)cc(C(F)(F)F)c1 | -30.4%
10 | Cc1ccc(C(=O)N2CCN(c3cccc4[nH]ccc34)CC2)cc1 | 76% (active)
11 | N#CCCN(CCc1ccccn1)S(=O)(=O)c1ccc2c(c1)CCO2 | 35.1%
12 | CCCCCCCCCCCCCC#CC(O)C(N)CO (configuration not stated) | -24.7%
13 | COc1cccc(NC(=S)NNC(=S)NC2CC3CCC2C3)c1 (configuration not stated) | 87.8% (active)
14 | O=C1NCCN1CCNS(=O)(=O)c1cc(Cl)sc1Cl | 14.5%
15 | Cc1ccc(S(=O)(=O)NNC(=S)NC(C)(C)C)cc1 | -24.1%
16 | N#CC(C#N)=C/C=C(/Sc1nc2cc(Cl)ccc2s1)c1ccc(Cl)cc1 | -27.8%
17 | Cc1ccc(S(=O)(=O)N/N=C/c2ccc(O)cc2O)cc1 | -34.9%
18 | COc1cccc(NC(=S)N(CCC#N)C2CCCCC2)c1 | -44.9%
19 | Cc1oc(-c2ccc(Cl)cc2)cc1C(=O)O/N=C(\N)Cc1nc2cccnc2n1C1CC1 | 86.4% (active)
20 | COC(=O)c1ccccc1-c1c2ccc(=O)cc-2oc2cc(O)ccc12 | -13%
21 | Cc1nnsc1C(=O)N/N=C/c1ccccc1Cl | 26.6%
22 | COc1cccc2c1c(NS(=O)(=O)c1cn(C)cn1)nn2C | -41.2%
23 | Cc1oc(-c2ccc(Cl)cc2)cc1C(=O)N1CCN(Cc2ccccc2)CC1 | -19.5%
24 | COC(OC)c1ccnc(SCC(=O)Nc2ccc(C(C)C)cc2)n1 | -5.58%
25 | CC1=CC(=O)C(CCC2=CC(=O)C(C)=CC2=O)=CC1=O | 87.8% (active)
26 | COc1cc(OC)nc(/N=C/c2nc(-c3ccccc3)oc2O)n1 | 16.6%

Row | Structure (SMILES) | inhibition
27 | N#CCc1ccc(NC(=O)c2ccccc2C(=O)Nc2ccc(CC#N)cc2)cc1 | -21.7%
28 | CC(C)(C)OC(=O)n1ccc2cc(Br)ccc21 | -51.3%
29 | O=C(NCc1cc2ccccc2s1)C1CN(C(c2ccccc2)c2ccccc2)C1 | -2.49%
30 | FC(F)(F)c1cc(-c2ccc(Br)cc2)n[nH]1 | -47%
31 | O=S(=O)(c1ccc(Cl)cc1)n1nccc1/C=C/c1cccs1 | -18.9%
32 | Fc1ccc(NC(=S)N2CCN=C2Nc2ccc(F)cc2)cc1 | -49.7%
33 | COc1ccc2c(OC(C)=O)coc2c1 | -103%
34 | Cc1ncn2cc(-c3ccc(Cl)cc3Cl)[nH]c(=O)c12 | -12%
35 | Cn1nc(-c2ccccc2)cc1N | 12.5%
36 | N#Cc1c(C2CCCCC2)[nH]c(=S)[nH]c1=O | -8.73%
37 | COc1cc(-c2n[nH]c(=S)n2Cc2ccccc2)cc(OC)c1OC | -31.5%
38 | O=[N+]([O-])c1ccc(N2CCOCC2)cc1 | 23.6%
39 | CC(C)(C)c1csc(Sc2ccc([N+](=O)[O-])cc2[N+](=O)[O-])n1 | -42.4%
40 | Cc1[nH]ncc1S(=O)(=O)c1ccc(Cl)cc1 | -77.8%
41 | Oc1c(Cl)c(Cl)c(Cl)c2ccccc12 | -9.97%
42 | Cc1c(CC(=O)Oc2ccc([N+](=O)[O-])cc2)sc2ccc(Cl)cc12 | 15.6%
43 | Cc1[nH]c2ccccc2c1Sc1ccc(Cl)cc1 | -26.1%
44 | CSc1nnc(SC)n1CCNC(=O)Nc1cccc(Cl)c1 | -65%
45 | NC(=O)c1ccc(-c2csnn2)cc1 | -4.63%
46 | O=C(CNC(=O)c1ccccc1F)c1ccc(Br)cc1 | -16.2%
47 | COc1ccc(/C=N/N2CCC(=O)Nc3ccccc32)c(OC)c1 | -3%
48 | O=S(=O)(Oc1ccc(C2SCCS2)cc1)c1ccc(Br)cc1 | 10.3%
49 | O=C(Nc1ccccc1C(F)(F)F)N1CCCC1c1cccnc1 (configuration not stated) | -8.11%
50 | CC(C)c1ccc(N2C(=O)/C(=C\c3ccc(-c4ccc([N+](=O)[O-])cc4)o3)SC2=S)cc1 | -23.7%
51 | CN(Cc1nnc(-c2ccc3ccccc3c2)o1)c1nnc(C(F)(F)F)s1 | 10.6%
52 | O=S(=O)(Oc1ncccc1C(F)(F)F)c1cccc(F)c1 | -33.3%
